This is an account of results in PubChem BioAssay (NCI).

Structures are written as SMILES. This is part of a sample that, as a whole, favours compounds with a hit. Of some 83,000 tested, about 20% had one in any assay.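 Assay: single dose, 48 h. Readout: percent growth (0 = no net growth; negative = cell death). Active: <10.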 Activity calls are given as the source filed them.

The assay has as its system NCI-H23 lung. The assay can be described thus: NCI-60 one-dose screen, 48 h (100 = growth as untreated, 0 = no growth, -100 = all killed). The settings on record: 10 µM unless noted.
Turning to `O=C1c2cc3c(cc2-c2c1c1cc(Cl)c(Cl)cc1c(=O)n2CCCn1ccnc1)OCO3`, the growth was -19.4% (active).
For `CCCCCCCCOC(=O)CC[C@@H](C)[C@H]1CC[C@H]2[C@@H]3[C@H](OC(=O)CCN)C[C@@H]4C[C@H](OC(=O)CCN)CC[C@]4(C)[C@H]3C[C@H](OC(=O)CCN)[C@]12C` the value was 90.3% (inactive); for `COc1ccc(-c2cnoc2-c2cc(OC)c3c(c2)OCCO3)cc1`, 16.7% (inactive).
Regarding `Cc1nn(-c2ccccc2)c2nc(C)n(-c3ccc(Br)cc3)c(=O)c12`, the growth was 16% (inactive).
For `CCN(CC)CC(C)(C)C(=O)/C=C/c1ccccc1` the value was 62.1% (inactive); for `Cc1ccc2cnc(N)c(C#Cc3cncc(C(=O)Nc4ccc(CN5CCN(C)CC5)c(C(F)(F)F)c4)c3)c2c1`, -63.8% (active); for `C[C@H](CCC(=O)O)[C@H]1CC[C@H]2[C@@H]3CC[C@@H]4/C(=C\c5ccco5)C(=O)/C(=C\c5ccco5)C[C@]4(C)[C@H]3CC[C@]12C`, 70.4% (inactive).
Then `COc1ccc(-c2cc(-c3ccc(N(C)C)cc3)nc(NC(=O)c3ccncc3)n2)cc1`, with 91.8% (inactive); and `COc1ccc2c(c1)C(=O)/C(=C/c1cccc(OCC(=O)Nc3nc4c(s3)CCCC4)c1)O2`, with -48.9% (active).
Consider `Cc1nc2sc(C(=O)Nc3cccc4c3OCCO4)c(N)c2cc1C(C)O` (stereo not given), for which the growth is 57.6% (inactive).
Then `CCCCCCNC(=O)Oc1ccc(/C(=C(\C)c2ccccc2)c2ccc(OCCN(CC)CC)cc2)cc1`, with 69.6% (inactive); and `O=[N+]([O-])c1c(F)cccc1Nc1cccc(F)c1`, with 104% (inactive); and `Nc1ccc2c(c1)C(=O)NC2=O`, with 91.7% (inactive).
As for `CC(C)[C@@H]1CC[C@]2(C(=O)NCCCCN=C(N)N)CC[C@]3(C)[C@H](CC[C@@H]4[C@@]5(C)CCC(=O)C(C)(C)[C@@H]5CC[C@]43C)[C@@H]12`, the growth was 69.3% (inactive).
As to `CCc1ccccc1NC(=O)c1sc2nc3c(cc2c1N)C(=O)CCC3`, the growth is 38.2% (inactive).
For `O=C1c2c[n+](Cc3ccccc3)ccc2-c2nc3ccccc3c3ccnc1c23` the value was -32.8% (active); for `CCN(C(=O)CN1CCN(c2cc3c(cc2F)c(=O)c(C(=O)O)cn3CC)CC1)c1nc(-c2ccccc2)cs1`, 9.94% (active).
For `O=C(Nc1ccc(F)cc1)Nc1ccc(CCO)cc1` the value was 104% (inactive); for `CCCNc1nc(SC)nc(-c2cccc(N)c2)c1C#N`, 93.2% (inactive); for `CC/C(=C(\c1ccc(O)cc1)c1ccc(OCCN(C)CCN(C)C(=O)CCCCC(=O)c2c(C)[nH]c(/C=C3\N=C(c4ccc[nH]4)C=C3OC)c2C)cc1)c1ccccc1`, 94.1% (inactive).
In the case of `c1c2c(cc3c1OCO3)Cc1cc3c(cc1Cc1cc4c(cc1C2)OCO4)OCO3`, the growth is 109% (inactive).
For `C(=N\Nc1nnn(Cc2ccccc2)n1)/c1ccccc1` the value was 53.1% (inactive); for `NS(=O)(=O)N(c1cc(C(F)(F)F)cc(C(F)(F)F)c1)C1CCN(Cc2ccc(F)cc2)CC1`, 55.5% (inactive).
`CC(=O)Oc1cc2cnc3c4cc(OC(C)=O)c(OC(C)=O)cc4ccc3c2cc1OC(C)=O`: the growth is 25.4% (inactive).
For `O=C1C=CC(Nc2ccccc2[N+](=O)[O-])C1Nc1ccccc1[N+](=O)[O-]` (stereo not given) the value was 6.85% (active); for `O=C(COCc1c(-c2ccccc2)no[n+]1[O-])Nc1ccc(C(=O)/C=C/c2ccc3c(c2)OCO3)cc1`, 101% (inactive); for `CCOC(=O)c1c2c(n3ccc(NC(=O)CCN4CCOCC4)cc13)C(=O)c1ncccc1C2=O`, 16.7% (inactive).
For `COc1cc2c(=O)n(CC3CCCCC3)c3c4cc[nH]c4ncc3c2cc1OC`, the growth is 45.3% (inactive).
Take `COc1ccc(-c2cc(=O)[nH]c3c(OC)c4ccccc4c(OC)c23)cc1`: the growth was 19.2% (inactive).
For `Cn1c(=O)c2[nH]c(C(O)C(O)C(O)C(O)CO)nc2n(C)c1=O` (stereo not given) the value was 100% (inactive).
Then `C=C1CCC2C3(C)COC(c4ccc(OC)cc4Br)OC3CCC2(C)C1/C=C/C1=CCOC1=O` (stereo not given), with 52.7% (inactive).
For `COc1ccc(-c2cn3c(ccc4ccccc43)n2)cc1` the value was 97.5% (inactive); for `Cc1ccc(Nc2c(C(N)=O)cnc3ccc(-c4csc(N)n4)cc23)cc1`, 88.3% (inactive); for `CCN(CC)CC#CCOC(=O)[C@]1(C)CCC[C@@]2(C)[C@H]1CC(C=O)=C1C=C(C(C)C)CC[C@@H]12`, 60.2% (inactive).
As to `CCCCCCCCCCCCS(=O)CC(C)O` (stereo not given), the growth is 115% (inactive).
